# In all, about 5,500 compounds went through this assay and about 2,000 (36%) were called active. Another 18% or so got no clear call; they are omitted. This is one part of the list. A number with no mark means an inactive call. Cut-off read from the data, not from the text of the source: active = normalized growth mostly below about 0.91 (no sharp cut-off); inconclusive = no clear call, values can overlap the other calls; inactive = mostly above about 0.92.
# Test: chemical genetic growth profiling, strain panel (AID 1159580);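 note: tested at 20 µM; growth read once vehicle control cultures reached saturation at 30 °C; 1 = growth at the plate median or of vehicle wells; lower values mean less growth of the strain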
# Settings: S. cerevisiae deletion strains, growth OD
structure (smiles),measurement,setting,value
COc1ccc2oc3ccccc3c(=O)c2c1,normalized growth,"locus YAL021C, strain ccr4, active compounds read low",0.948
same,normalized growth,"locus YAL026C, strain drs2, active compounds read low",0.884 (active)
same,normalized growth,"locus YAL030W, strain snc1, active compounds read low",0.926 (active)
same,normalized growth,"locus YBL061C, strain skt5, active compounds read low",0.896 (active)
same,normalized growth,"locus YBR009C, strain hhf1, active compounds read low",0.712 (active)
same,normalized growth,"locus YBR021W, strain FUR4, active compounds read low",1.22 [resistant] (active)
same,normalized growth,"locus YBR023C, strain chs3, active compounds read low",0.874 (active)
same,normalized growth,"locus YBR171W, strain sec66, active compounds read low",0.886 (active)
same,normalized growth,"locus YBR229C, strain ROT2, active compounds read low",0.885 (active)
same,normalized growth,"locus YBR231C, strain swc5, active compounds read low",0.76 (active)
same,normalized growth,"locus YBR279W, strain paf1, active compounds read low",0.883 (active)
same,normalized growth,"locus YCL011C, strain gbp2, active compounds read low",0.899 (active)
same,normalized growth,"locus YCL016C, strain dcc1, active compounds read low",0.842 (active)
same,normalized growth,"locus YCL029C, strain bik1, active compounds read low",0.884 (active)
same,normalized growth,"locus YCL061C, strain MRC1, active compounds read low",0.9 (active)
same,normalized growth,"locus YCL069W, strain vba3, active compounds read low",0.922 (active)
same,normalized growth,"locus YCR088W, strain abp1, active compounds read low",0.956
same,normalized growth,"locus YDL005C, strain med2, active compounds read low",0.978
same,normalized growth,"locus YDL035C, strain GPR1, active compounds read low",0.861
same,normalized growth,"locus YDL040C, strain nat1, active compounds read low",0.935
same,normalized growth,"locus YDL074C, strain BRE1, active compounds read low",0.762 (active)
same,normalized growth,"locus YDL101C, strain DUN1, active compounds read low",0.76 (active)
same,normalized growth,"locus YDL134C, strain PPH21, active compounds read low",0.791 (active)
same,normalized growth,"locus YDL185W, strain tfp1, active compounds read low",0.809 (active)
same,normalized growth,"locus YDL192W, strain arf1, active compounds read low",0.814 (active)
same,normalized growth,"locus YDR001C, strain nth1, active compounds read low",0.944
same,normalized growth,"locus YDR069C, strain doa4, active compounds read low",0.918
same,normalized growth,"locus YDR101C, strain arx1, active compounds read low",0.88 (active)
same,normalized growth,"locus YDR137W, strain rgp1, active compounds read low",0.556 (active)
same,normalized growth,"locus YDR150W, strain NUM1, active compounds read low",0.904 (active)
same,normalized growth,"locus YDR159W, strain sac3, active compounds read low",0.901
same,normalized growth,"locus YDR162C, strain NBP2, active compounds read low",0.437 (active)
same,normalized growth,"locus YDR195W, strain ref2",1.28 [resistant] (active)
same,normalized growth,"locus YDR297W, strain sur2, active compounds read low",0.935
same,normalized growth,"locus YDR318W, strain mcm21, active compounds read low",0.862 (active)
same,normalized growth,"locus YDR334W, strain swr1, active compounds read low",0.852 (active)
same,normalized growth,"locus YDR335W, strain msn5, active compounds read low",0.874 (active)
same,normalized growth,"locus YDR388W, active compounds read low",0.901 (active)
same,normalized growth,"locus YDR392W, strain spt3, active compounds read low",0.35 (active)
same,normalized growth,"locus YDR502C, strain sam2, active compounds read low",0.848 (active)
same,normalized growth,"locus YEL003W, strain gim4, active compounds read low",0.819 (active)
same,normalized growth,"locus YEL037C, strain rad23, active compounds read low",0.925
same,normalized growth,"locus YEL061C, strain CIN8 (second series), active compounds read low",0.676 (active)
same,normalized growth,"locus YEL061C, strain CIN8, active compounds read low",0.718 (active)
same,normalized growth,"locus YER015W, strain faa2, active compounds read low",0.931
same,normalized growth,"locus YER016W, strain bim1, active compounds read low",0.903 (active)
same,normalized growth,"locus YER110C, active compounds read low",0.837 (active)
same,normalized growth,"locus YER111C, strain swi4, active compounds read low",0.87 (active)
same,normalized growth,"locus YER155C, strain BEM2 (second series), active compounds read low",0.249 (active)
same,normalized growth,"locus YER155C, strain BEM2, active compounds read low",0.997
same,normalized growth,"locus YER167W, strain BCK2, active compounds read low",0.918
same,normalized growth,"locus YFR010W, strain ubp6, active compounds read low",0.904
same,normalized growth,"locus YGL078C, strain dbp3, active compounds read low",0.9 (active)
same,normalized growth,"locus YGL086W, strain mad1, active compounds read low",0.836 (active)
same,normalized growth,"locus YGL167C, strain pmr1, active compounds read low",0.902 (active)
same,normalized growth,"locus YGL173C, strain kem1, active compounds read low",0.882 (active)
same,normalized growth,"locus YGL227W, strain vid30, active compounds read low",0.94
same,normalized growth,"locus YGL240W, strain doc1, active compounds read low",0.785 (active)
same,normalized growth,"locus YGL248W, strain PDE1, active compounds read low",0.836 (active)
same,normalized growth,"locus YGL253W, strain hxk2, active compounds read low",0.74 (active)
same,normalized growth,"locus YGR135W, strain pre9, active compounds read low",0.811 (active)
same,normalized growth,"locus YGR252W, strain gcn5, active compounds read low",0.799
same,normalized growth,"locus YHR013C, strain ard1, active compounds read low",0.631 (active)
same,normalized growth,"locus YHR027C, strain rpn1, active compounds read low",0.939
same,normalized growth,"locus YHR030C, strain SLT2, active compounds read low",0.656 (active)
same,normalized growth,"locus YHR079C, strain IRE1 (second series), active compounds read low",0.902 (active)
same,normalized growth,"locus YHR094C, strain hxt1, active compounds read low",0.912 (active)
same,normalized growth,"locus YHR129C, strain ARP1, active compounds read low",0.897 (active)
same,normalized growth,"locus YHR142W, strain chs7, active compounds read low",0.688 (active)
same,normalized growth,"locus YHR200W, strain rpn10, active compounds read low",0.862 (active)
same,normalized growth,"locus YIL066C, strain RNR3, active compounds read low",0.761 (active)
same,normalized growth,"locus YIL073C, strain SPO22, active compounds read low",0.736
same,normalized growth,"locus YIL125W, strain kgd1, active compounds read low",0.9 (active)
same,normalized growth,"locus YIR030C, strain dcg1, active compounds read low",0.91 (active)
same,normalized growth,"locus YJL092W, strain hpr5, active compounds read low",0.944
same,normalized growth,"locus YJL095W, strain BCK1 (second series), active compounds read low",0.65 (active)
same,normalized growth,"locus YJL095W, strain BCK1, active compounds read low",0.428 (active)
same,normalized growth,"locus YJL115W, strain asf1, active compounds read low",0.948
same,normalized growth,"locus YJL129C, strain trk1, active compounds read low",0.921
same,normalized growth,"locus YJL134W, strain LCB3, active compounds read low",0.913 (active)
same,normalized growth,"locus YJL154C, strain vps35, active compounds read low",0.947
same,normalized growth,"locus YJL164C, strain tpk1, active compounds read low",0.844 (active)
same,normalized growth,"locus YJL166W, strain qcr8, active compounds read low",0.756 (active)
same,normalized growth,"locus YJL168C, strain set2, active compounds read low",0.903 (active)
same,normalized growth,"locus YJL187C, strain SWE1 (second series), active compounds read low",0.828 (active)
